MEKK2 mut-MEK5: signal of MEK5 binding to mutant human MEKK2 PB1 domain; bead flow cytometry, Alexa488-MEK5 binding to MEKK2 mutant; actives 0.35% (n = 290,000); percent response, % at 10 µM; AID 1530; in the data active = percent response above about 24%, passing the limit was not always enough
MEKK3 PB1 HTS: MEKK3-MEK5 PB1 interaction, increase or decrease; bead-based flow cytometry, Alexa488-MEK5 binding to MEKK3; actives lie on both sides; 0 = blocked by unlabeled MEK5, 100 = vehicle; binding response (% of control), % at 10 µM; actives 1.4% (n = 290,000); Q99759; AID 1529;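 active = binding response more than 3 SD above or below the average of its plate-row segment, actives on both sides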;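 also: Alexa488 bead fluorescence after subtracting the streptavidin-only scavenger bead signal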
MEKK2 WT-MEK5: raises or lowers MEK5 binding to wildtype human MEKK2 PB1 domain; binding response (% of control), % at 10 µM; actives 1.1% (n = 290,000); Q9Y2U5; bead flow cytometry, Alexa488-MEK5 binding to MEKK2 WT; actives lie on both sides; in the data active = binding response below about 67% or above about 130%
UBC13 polyUb: human UBC13 polyubiquitination inhibition; P61088; UBC13 polyubiquitin chain formation, TR-FRET; inhibition, % at 20 µM; actives 0.47% (n = 330,000); AID 485273; in the data active = inhibition above about 45%, passing the limit was not always enough
Target sequence (P61088 whole entry, looked up): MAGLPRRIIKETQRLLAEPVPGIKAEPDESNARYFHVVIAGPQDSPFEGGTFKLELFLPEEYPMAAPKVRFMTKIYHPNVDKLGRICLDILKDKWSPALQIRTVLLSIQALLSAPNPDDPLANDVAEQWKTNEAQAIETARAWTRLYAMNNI
MEKK2wt confirm: raises or lowers MEK5 binding to wildtype human MEKK2, retest. shares compounds with MEKK3 PB1 HTS. bead flow cytometry, Alexa488-MEK5 binding to MEKK2 WT; actives lie on both sides. binding response (% of control), % at 10 µM. actives 2.4% (n = 5,900). AID 1892; in the data active = binding response below about 16% or above about 210%; inactive = in between
MEKK2mut confirm: signal of MEK5 binding to mutant human MEKK2, retest | shares compounds with MEKK3 PB1 HTS | bead flow cytometry, Alexa488-MEK5 binding to MEKK2 mutant | percent response, % at 10 µM | actives 2% (n = 5,900) | AID 1893; in the data active = percent response mostly above about 71%, no sharp cut-off; inactive = mostly below about 38%;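 also: higher means compound restores mutant binding toward wildtype level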
MEKK3 confirm: MEKK3-MEK5 PB1 inhibition, single concentration confirmation. AID 1894. actives 1.8% (n = 5,900). bead flow cytometry, Alexa488-MEK5 binding to MEKK3; hits give low values. binding response (% of control), % at 10 µM. shares compounds with MEKK3 PB1 HTS;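 active = binding response below 72% of control, or above a set upper limit, though filed actives all read lower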;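 also: 100% = DMSO only wells and 0% = binding blocked by excess unlabeled MEK5; lower values mean stronger disruption of MEK5 binding to MEKK3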
Casp3 counter: caspase-3 inhibition (UBC13 counter-screen); shares compounds with UBC13 polyUb; Recombinant caspase-3, Caspase-Glo 3/7 luminescence, 60 min; inhibition, % at 20 µM; actives 4% (n = 1,400); AID 488856;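 active = mean inhibition across replicates above about 26%, limit read from the data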;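 also: plate controls were DMSO with caspase-3 for no effect and DMSO wells lacking enzyme for full effect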
Target sequence (P42574 whole entry, looked up): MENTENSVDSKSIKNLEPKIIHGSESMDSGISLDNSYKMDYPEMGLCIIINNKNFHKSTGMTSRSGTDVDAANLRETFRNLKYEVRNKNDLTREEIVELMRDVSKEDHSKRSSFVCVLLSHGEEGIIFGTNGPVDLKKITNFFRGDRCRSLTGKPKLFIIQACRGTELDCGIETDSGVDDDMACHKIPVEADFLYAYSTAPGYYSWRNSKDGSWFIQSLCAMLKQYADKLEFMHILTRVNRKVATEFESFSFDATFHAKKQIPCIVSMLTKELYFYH
UBC13 conf: human UBC13 polyubiquitin inhibition, confirmed; shares compounds with UBC13 polyUb; UBC13 polyubiquitination, TR-FRET, biochemical; inhibition, % at 10 µM; actives 68% (n = 1,400); AID 488859; in the data active = inhibition above about 45%
* hit, by the source's call; nt = no result shown; [ ] = remark or other dose. This is a sample that favours compounds with a hit; in the whole collection about 2.3% have one here.

SMILES | MEKK2 mut-MEK5 | MEKK3 PB1 HTS | MEKK2 WT-MEK5 | UBC13 polyUb | MEKK2wt confirm | MEKK2mut confirm | MEKK3 confirm | Casp3 counter | UBC13 conf
CC(=O)c1ccc(S(=O)(=O)Nc2ccc(C(=O)N3CCC3)cc2)cc1 | nt | nt | nt | 0 | nt | nt | nt | nt | nt
O=C(NCc1cccc(Cl)c1)C1CCCN(c2ncnc3c2nc2n3CCCCC2)C1 (centres undefined) | -4 | 97 | 100 | 4 | nt | nt | nt | nt | nt
Cc1ccccc1OCC(O)CN1CCN(CCN2C(=O)c3cccc4cccc(c34)C2=O)CC1 (centres undefined) | 1 | 137* | 111 | 50* | 132 | 15 | 106 | 0 | 76*
O=C1c2ccccc2C(=O)c2cc(S(=O)(=O)Nc3ccccc3)ccc21 | -4 | 86 | 93 | -14 | nt | nt | nt | nt | nt
C#CCOCCOCCOCCNc1nc(N2CCN(C(=O)[C@H]([C@@H](C)CC)n3cc([C@@H](N)Cc4ccc(O)cc4)nn3)CC2)nc(N2CCN(C(=O)[C@H](CCCCN)n3cc([C@@H](N)CO)nn3)CC2)n1 | 46 | 110 | 171* | 98* | 189 | 132* | 113 | -3 | 73*
CCOC(=O)c1c(-c2ccccc2)oc2ccc(OCC(O)CNCCN(C)C)cc12 (centres undefined) | 31* | 100 | 165* | 53* | 179 | 50 | 108 | 0 | 56*
CCN(C[C@H]1N[C@@](C)(C(=O)OC)[C@H]2C(=O)N(C)C(=O)[C@@H]12)C(=O)Nc1ccc(C(F)(F)F)cc1 | nt | nt | nt | 6 | nt | nt | nt | nt | nt
CC(=O)c1cccc(NC(=O)NCCc2c[nH]c3ccccc23)c1 | -20 | 51 | 58 | 8 | nt | nt | nt | nt | nt
CCCCCc1cc(=O)oc2c(C(CCN(CC)CC)c3cc(OC)c(OC)c(OC)c3)c(OC)cc(OC)c12 (centres undefined) | 34* | 116 | 218* | 85* | 136 | 15 | 84 | -2 | 73*
CCN1CCN(Cc2ccc(NC(=O)c3ccc(C)c(/C=C/c4cnc(Nc5cc(N6CCNCC6)nc(C)n5)cn4)c3)cc2C(F)(F)F)CC1 | 205* | 114 | 401* | 123* | 280* | 169* | 118 | -1 | 116*
Cc1ccc(Nc2nc(NCCO)c3ccccc3n2)cc1C | 14 | 108 | 160* | 52* | 142 | 33 | 104 | 2 | 82*
O=C(NCC1CC1)C1(S(=O)(=O)c2ccccc2)CC=CC1 | 2 | 103 | 103 | -3 | nt | nt | nt | nt | nt
Nc1ccc2nc(-c3cccc(-c4nc5ccc(N)cc5[nH]4)n3)[nH]c2c1 | -13 | 79*[inhibitor] | 77 | 100* | 96 | -2 | 77 | 1 | 114*
CCN(CC)CCC(c1ccc(N(C)C)cc1)c1c(OC)cc(OC)c2c(-c3ccccc3)cc(=O)oc12 (centres undefined) | 25* | 111 | 178* | 50* | 144 | 22 | 103 | -2 | 26
COc1cccc(CN(C)CC(=O)NNC(=O)c2ccc(Cl)cc2)c1 | 6 | 94 | 94 | -2 | nt | nt | nt | nt | nt
CC(=O)Nc1ccc(S(=O)(=O)NCC2(N3CCOCC3)CCCCC2)cc1 | nt | nt | nt | -8 | nt | nt | nt | nt | nt
COc1cc(OC)c2c(-c3ccccc3)cc(=O)oc2c1C(CCN1CCCC1)c1ccc2c(c1)OCO2 (centres undefined) | 23 | 128* | 175* | 52* | 159 | 34 | 103 | 3 | 32
C[C@@H](O)C1NC(=O)[C@H](CCCCN)NC(=O)c2cc([N+](=O)[O-])cc(F)c2NCCCC[C@@H](C(N)=O)NC1=O (some centres undefined) | 14 | 108 | 141* | 96* | 143 | 22 | 102 | 0 | 101*
Cc1c(CCOC(=O)C2C3CC4CC(C3)CC2C4)sc[n+]1CC(=O)c1ccc(Br)cc1 (centres undefined) | 21 | 87 | 157* | 47* | 180 | 40 | 105 | 4 | 75*
CCc1cc2c(=O)oc(-c3ccc(F)cc3)nc2s1 | 4 | 100 | 109 | -5 | nt | nt | nt | nt | nt
